According to PubChem BioAssay (NCATS):
Where “and” joins values, the source holds several entries; their conditions need not be identical. Equal entries are not always repeated. Records with an inconclusive call do not appear. Calls of active or inactive are those of the source. Calls come from the whole dose curve; as a rule, active = well fitted curve in the direction sought with a large enough effect; inconclusive = small, poorly fitted or top-dose-only effect, or another doubt; inactive = no such curve, though single readings can be large; an effect the other way counts as inactive or inconclusive.

What was measured:
[1] = target: Calcium and integrin-binding protein 1 (Homo sapiens) (UniProt Q99828); test: Primary qHTS for Identification of Calcium Integrin Binding Protein 1 (CIB1) Competitor (AID 1508620);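 note: GST tagged CIB1 binding a fluorescein labelled alphaIIb integrin peptide tracer; top concentration of the series differs between compounds; % is set by controls: 0 for no effect and ±100 for the full control effect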
Chain of Calcium and integrin-binding protein 1 (Homo sapiens) (Q99828 whole entry, looked up): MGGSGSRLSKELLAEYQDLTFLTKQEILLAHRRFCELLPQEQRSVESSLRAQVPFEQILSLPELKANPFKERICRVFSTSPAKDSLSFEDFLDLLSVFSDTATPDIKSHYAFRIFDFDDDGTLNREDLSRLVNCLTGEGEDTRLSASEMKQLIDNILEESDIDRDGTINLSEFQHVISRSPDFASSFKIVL
How it was run: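 Fluorescence polarization competition: CIB1-GST (1 uM final) preincubated with compound 15 min at room temperature, then FITC-labeled alphaIIb peptide (100 nM final) added for another 15 min. Polarization read at Ex 480/Em 540.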

[2] = Primary qHTS for inhibitors of nuclear receptor binding SET domain protein 2 (NSD2) in an isogenic RCH-ACV NSD2 p.E1099K mutant (9B) (AID 1645876); note: nearly all actives have a fitted effect of over 70% in size; note: potency is the fitted concentration of half-maximal effect
[3] = target: Phospholipid hydroperoxide glutathione peroxidase GPX4 (Homo sapiens) (UniProt P36969); test: Primary qHTS Assay for Inhibitors of Recombinant Selenoprotein Glutathione Peroxidase 4 (GPX4) (AID 1845192); note: nearly all actives have a fitted effect of over 65% in size; for activity change, negative = inhibition: % is set by controls: 0 for no effect and ±100 for the full control effect
Chain of Phospholipid hydroperoxide glutathione peroxidase GPX4 (Homo sapiens) (P36969 whole entry, looked up): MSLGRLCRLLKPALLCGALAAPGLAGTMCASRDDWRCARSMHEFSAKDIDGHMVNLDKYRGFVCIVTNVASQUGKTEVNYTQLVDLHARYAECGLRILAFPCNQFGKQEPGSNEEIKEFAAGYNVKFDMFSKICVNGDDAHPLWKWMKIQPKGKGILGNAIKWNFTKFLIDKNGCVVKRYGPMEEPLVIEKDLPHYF
How it was run: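 qHTS, GR-coupled: GPX4 200 nM + cpd 30 min RT → GSH 1 mM, NADPH 0.5 mM, GR 100 nM → CHP 0.5 mM start; fluor 340/450 at t0 and t15 min; no-enzyme wells as control.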

[4] = target: Luciferin 4-monooxygenase (Photinus pyralis) (UniProt P08659); test: Primary firefly luciferase (FLuc) qHTS assay for identification of artifact compounds. (AID 1845220); details: outcome: dose series up to 54.1 µM unless noted; note: nearly all actives have a fitted effect of over 60% in size;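 for activity change, negative = inhibition: plate controls were DMSO vehicle for no effect and no enzyme for full effect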
How it was run: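 In this counter-screen for luciferase artifacts, test compounds met substrate (10 uM each luciferin and ATP) before 10 nM enzyme started the reaction. Light output was measured 5 min later.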

[5] = Primary fluorescence-based thiol-reactive (MSTI) qHTS assay for identification of artifact compounds. (AID 1845221); note: nearly all actives have a fitted effect of over 65% in size; note: potency is the fitted concentration of half-maximal effect;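 for activity change, negative = thiol reactive: thiol-reactive compounds lower the probe fluorescence signal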
How it was run: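 Curve-fitted percent inhibition (4-parameter Hill) derived from fluorescence, Ex 525/Em 598 nm, scaled with Acetyl-MSTI and MSTI; 1 h incubation at room temperature.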

[6] = tested on: Nanoluciferase (engineered Oplophorus gracilirostris luciferase); test: Primary Nanoluciferase (NLuc) qHTS assay for identification of artifact compounds. (AID 1845222);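 note: NLuc secreted into diluted conditioned medium of S16 cells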
How it was run: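 Using secreted nanoluciferase in S16 culture medium (0.22 um filtered, 1:55 dilution), compounds were preincubated 15 min at RT. Signal was generated with Nano-Glo reagent (1:100) over 5 min.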

[7] = Primary redox qHTS assay for identification of artifact compounds. (AID 1845223);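 note: 0% = DMSO and 100% = reference compound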
How it was run: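 Redox-cycling detection via DTT (250 uM final) oxidation coupled to Amplex Red (25 uM)/HRP (250 mU/mL) in HBSS. 15 min preincubation plus 30 min after DTT, room temperature. Ex/Em 525/598 nm; 4-parameter Hill fit against DMSO and 10 uM DA3003.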

CRL-7250 = normal cell line; test: Cytotoxic Profiling of Annotated Libraries Using Quantitative High-Throughput Screening (AID 1296008); details: Five cell lines viability, CellTiter-Glo ATP luminescence, 48-72 h; max response: hits give low values; note: nearly all actives have a fitted effect of over 60% in size; note: potency is the fitted concentration of half-maximal effect; for max response: % is set by controls: 0 for no effect and ±100 for the full control effect
How it was run: (§1)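 Compounds were pin-transferred onto cells and incubated 48 or 72 hr at 37 degree Celsius, 95% humidity. CellTiter-Glo was added, plates sat 10 min at room temperature, then ATP-coupled luminescence was imaged as the viability read-out.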

HEK293 = test: as above; details: Five cell lines viability, CellTiter-Glo ATP luminescence, 48-72 h; max response: hits give low values
How it was run: as §1

C33A = test: Primary qHTS to identify gynecologic anti-cancer compounds using libraries of approved drugs and bioactive compounds (AID 1345084); details: Gynecologic cancer cell panel viability, ATPlite luminescence, 48 h; series mostly up to 57.5 µM; note: nearly all actives have a fitted effect of over 55% in size; note: potency is the fitted concentration of half-maximal effect
How it was run: (§2)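 Cytotoxicity screen measuring ATP content by luciferase luminescence. Each compound is applied at five concentrations for 48 h at 37 C with 5% CO2.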

JEG-3 = test: as above; details: Gynecologic cancer cell panel viability, ATPlite luminescence, 48 h; series mostly up to 57.5 µM
How it was run: as §2

OV90 = test: as above; details: Gynecologic cancer cell panel viability, ATPlite luminescence, 48 h; series mostly up to 57.5 µM
How it was run: as §2

PA-1 = test: as above; details: Gynecologic cancer cell panel viability, ATPlite luminescence, 48 h; series mostly up to 57.5 µM
How it was run: as §2

Tov-21-G = test: as above; details: Gynecologic cancer cell panel viability, ATPlite luminescence, 48 h; series mostly up to 57.5 µM
How it was run: as §2

CAOV3 = test: as above; details: Gynecologic cancer cell panel viability, ATPlite luminescence, 48 h; series mostly up to 57.5 µM
How it was run: as §2

CASKI = test: as above; details: Gynecologic cancer cell panel viability, ATPlite luminescence, 48 h; series mostly up to 57.5 µM
How it was run: as §2

Es-2 = test: as above; details: Gynecologic cancer cell panel viability, ATPlite luminescence, 48 h; series mostly up to 57.5 µM
How it was run: as §2

Hek293T = test: as above; details: Gynecologic cancer cell panel viability, ATPlite luminescence, 48 h, control line for the selectivity index; series mostly up to 57.5 µM
How it was run: as §2

Tov112D = test: as above; details: Gynecologic cancer cell panel viability, ATPlite luminescence, 48 h; series mostly up to 57.5 µM
How it was run: as §2

NIH3T3 = test: Cytotoxic Profiling of Annotated Libraries Using Quantitative High-Throughput Screening (AID 1296008); details: Five cell lines viability, CellTiter-Glo ATP luminescence, 48-72 h; max response: hits give low values; note: nearly all actives have a fitted effect of over 60% in size; note: potency is the fitted concentration of half-maximal effect; for max response: % is set by controls: 0 for no effect and ±100 for the full control effect
How it was run: as §1

CCCCN1[C@@H]2CC[C@H]1CC(OC(c1ccc(F)cc1)c1ccc(F)cc1)C2 (stereo partly drawn)
active: Potency [2] 12900 nM | Potency (HEK293) 23100 nM | Potency (C33A) 22400 nM | Potency (OV90) 12600 nM | Potency (PA-1) 14100 nM
inactive: Potency [1] | Potency [3] | outcome [4] | Potency [5] | Potency [6] | Potency [7] | max response (CRL-7250) -21.5% | Potency (JEG-3) | Potency (Tov-21-G)

CCC1=CC2CN3CCc4c([nH]c5ccccc45)[C@@](C(=O)OC)(C2)[C@@H]13
inactive: Potency [1] | outcome [4] | Potency [7] | max response (CRL-7250) -21.4% | max response (HEK293) -6.65% | Potency (C33A) | Potency (CAOV3) | Potency (CASKI) | Potency (Es-2) | Potency (Hek293T) | Potency (JEG-3) | Potency (OV90) | Potency (PA-1) | Potency (Tov-21-G) | Potency (Tov112D)

Cc1sc2c(c1C)C(c1ccc(Cl)cc1)=NC(CC(=O)Nc1ccc(O)cc1)c1nnc(C)n1-2 (stereo not drawn)
inactive: Potency [1] | outcome [4] | Potency [6] | Potency [7] | Potency (C33A) | Potency (CASKI) | Potency (Es-2) | Potency (Hek293T) | Potency (JEG-3)
active: Potency [2] 129 nM and 263 nM | Potency (CRL-7250) 1160 nM | Potency (HEK293) 1460 nM | Potency (NIH3T3) 1300 nM | Potency (PA-1) 1780 nM

Nc1ncnc2c1ncn2[C@@H]1O[C@@H]2COP(O)(=S)O[C@H]2[C@H]1O (stereo partly drawn)
inactive: Potency [1] | outcome [2] inactive [at 9.23 µM] | outcome [3] inactive [at 9.73 µM] | outcome [4] inactive [at 11.6 µM] | activity change, negative = thiol reactive [5] -11.9% [at 11.5 µM] | activity, negative = inhibition [6] 0.0656% [at 11.6 µM] | redox activity (% of DA3003) [7] -10% [at 11.5 µM] | max response (CRL-7250) 1.79% | outcome (HEK293) | max response (NIH3T3) 4.38% | activity change, negative = cytotoxicity (C33A) 2.33% [at 11.6 µM] | activity change, negative = cytotoxicity (CAOV3) 2.86% [at 11.6 µM] | activity change, negative = cytotoxicity (CASKI) -3.97% [at 11.6 µM] | activity change, negative = cytotoxicity (Es-2) 5.19% [at 11.6 µM] | activity change, negative = cytotoxicity (Hek293T) 0.669% [at 11.6 µM] | activity change, negative = cytotoxicity (JEG-3) 6.35% [at 11.6 µM] | activity change, negative = cytotoxicity (OV90) 0.349% [at 11.6 µM] | activity change, negative = cytotoxicity (PA-1) 15.5% [at 11.6 µM] | activity change, negative = cytotoxicity (Tov-21-G) 2.4% [at 11.6 µM] | activity change, negative = cytotoxicity (Tov112D) 7.56% [at 11.6 µM]

Cc1ccccc1CN1CCC(N2CCC(n3c(=O)[nH]c4ccccc43)CC2)CC1
inactive: Potency [2] | Potency [3] | outcome [4] | Potency [5] | Potency [6] | Potency [7] | outcome (NIH3T3) | Potency (CASKI) | Potency (Es-2) | Potency (JEG-3) | Potency (PA-1) | Potency (Tov-21-G) | Potency (Tov112D)
active: Potency (CRL-7250) 7310 nM | Potency (HEK293) 6510 nM

CC[C@H](C)[C@H](NC(=O)[C@H]1CCCCN1C)C(=O)N(COC(=O)CC(C)C)[C@H](C[C@@H](OC(C)=O)c1nc(C(=O)N[C@@H](Cc2ccc(O)cc2)C[C@H](C)C(=O)O)cs1)C(C)C
active: Potency [2] 1.1 nM | Potency (CRL-7250) 4.7 nM | Potency (HEK293) 0.4 nM | Potency (NIH3T3) 1.2 nM | Potency (Es-2) 8.3 nM | Potency (Tov-21-G) 5.2 nM | Potency (Tov112D) 4.1 nM
inactive: activity change, negative = inhibition [1] 1.44% [at 2.24 µM] | activity change, negative = inhibition [3] -13.5% [at 1.09 µM] | activity change, negative = inhibition [4] -4.53% [at 1.03 µM] | activity change, negative = thiol reactive [5] 28.3% [at 1.02 µM] | activity, negative = inhibition [6] 2.85% [at 1.03 µM] | redox activity (% of DA3003) [7] -0.209% [at 1.02 µM] | activity change, negative = cytotoxicity (CAOV3) -2.04% [at 1.28 µM]

C[C@H]1CCC/C=C/C2C[C@H](O)C[C@H]2[C@H](O)/C=C/C(=O)O1 (stereo partly drawn)
inactive: Potency [1] | Potency [3] | outcome [4] | Potency [5] | Potency [7]
active: Potency [2] 163 nM and 332 nM | Potency (CRL-7250) 51.7 nM | Potency (HEK293) 580 nM | Potency (NIH3T3) 5170 nM | Potency (C33A) 631 nM | Potency (CAOV3) 316 nM | Potency (CASKI) 1000 nM | Potency (Es-2) 316 nM | Potency (Hek293T) 891 nM | Potency (JEG-3) 891 nM | Potency (OV90) 316 nM | Potency (PA-1) 316 nM | Potency (Tov-21-G) 1000 nM | Potency (Tov112D) 891 nM

C[C@H]1O[C@@H](O[C@H]2CC[C@]3(CO)C4CC[C@]5(C)[C@@H](C6=CC(=O)OC6)CC[C@]5(O)[C@@H]4CC[C@H]3C2)[C@H](O)[C@H](O)[C@@H]1O[C@@H]1O[C@H](CO)[C@@H](O)[C@H](O)[C@H]1O (stereo partly drawn)
active: Potency [2] 608 nM | Potency [5] 3160 nM | Potency (CRL-7250) 1220 nM | Potency (HEK293) 1530 nM | Potency (C33A) 1120 nM | Potency (CASKI) 6310 nM | Potency (Es-2) 3550 nM | Potency (Hek293T) 3160 nM | Potency (PA-1) 3160 nM | Potency (Tov-21-G) 2820 nM | Potency (Tov112D) 1120 nM
inactive: Potency [1] | Potency [3] | outcome [4] | Potency [6] | Potency [7] | max response (NIH3T3) -2.67%

COC1CC(O[C@H]2CC[C@]3(C)C4CC[C@]5(C)[C@@H](C6=CC(=O)OC6)[C@@H](OC(C)=O)C[C@]5(O)C4CC[C@@H]3C2)OC(C)C1O[C@@H]1O[C@H](CO)[C@@H](O)[C@H](O)[C@H]1O (stereo partly drawn)
inactive: Potency [1] | Potency [3] | outcome [4] | Potency [6] | max response (NIH3T3) 4.46%
active: Potency [2] 383 nM | Potency [5] 6300 nM | Potency (CRL-7250) 385 nM | Potency (HEK293) 485 nM | Potency (C33A) 631 nM | Potency (CAOV3) 1120 nM | Potency (CASKI) 3160 nM | Potency (Es-2) 794 nM | Potency (Hek293T) 1410 nM | Potency (OV90) 3160 nM | Potency (PA-1) 1120 nM | Potency (Tov-21-G) 562 nM | Potency (Tov112D) 355 nM

CC(=O)O[C@H]1CN2CCC1CC2
inactive: Potency [1] | Potency [2] | Potency [3] | outcome [4] | Potency [5] | Potency [6] | Potency [7] | max response (CRL-7250) -2.3% | max response (HEK293) -3.42% | max response (NIH3T3) 1.29% | Potency (C33A) | Potency (CAOV3) | Potency (CASKI) | Potency (Es-2) | Potency (Hek293T) | Potency (JEG-3) | Potency (OV90) | Potency (PA-1) | Potency (Tov-21-G) | Potency (Tov112D)

C[C@H](CCC(=O)O)C[C@H](C)C[C@H](C)C(=O)/C=C(\O)[C@H](C)C[C@H](C)C/C=C/[C@@H](C)[C@@H](O)[C@@H](C)[C@@H](O)C[C@@H]1CC[C@@](C)([C@H]2CC[C@@](C)([C@@H](C)O)O2)O1
inactive: Potency [1] | Potency [3] | outcome [4] | Potency [5] | Potency [6] | Potency [7] | Potency (C33A) | Potency (CAOV3) | Potency (CASKI) | Potency (Es-2) | Potency (Hek293T) | Potency (JEG-3) | Potency (PA-1) | Potency (Tov112D)
active: Potency [2] 7090 nM | Potency (CRL-7250) 3170 nM | Potency (HEK293) 5020 nM
